A selection: hits, their analogues and other compounds. The true share with any hit is near 2.4%.
D2 antagonist: D2 dopamine receptor (human) antagonism; P14416; HEK293 TREx D2 cells, calcium flux, dopamine EC80; inhibition, % at 10 µM; hit rate 2% among 340,000; in the data active means inhibition above about 30%; inactive means below that, where a call was filed; further: 0% is about no effect
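Antagonism is scored as inhibition of an EC80 dopamine-evoked calcium signal in a force-coupled, tetracycline-inducible HEK293 T-REx D2 line, with compound present 180 s before agonist.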
D2 PAM-1: D2 dopamine receptor (human) potentiation; HEK293 T-REx D2, calcium flux, EC20 dopamine potentiation; potentiation, % at 10 µM; hit rate 0.34% among 340,000; AID 485347;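 active means potentiation over 3 SD above the plate norm, cut at about 30% in these data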; further: 0% is about no effect
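Calcium flux readout, no-wash dye, 1 read/s. Inducible HEK293 Trex D2 line, overnight 30 C. Compound alone 180 s (agonist flags), then EC20 dopamine, another 180 s to score potentiation.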
D2 ag-1: agonists of human D2 dopamine receptor. P14416. HEK293 T-REx D2 cells, calcium flux agonist mode. activation, % at 2 µM. hit rate 0.53% among 340,000. AID 485358;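 active means activation over 3 SD above normal in the single-dose calcium agonist read, cut at about 30% in these data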; further: 0% is about no effect
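Tetracycline-induced HEK293 T-REx cells with force-coupled D2 receptor, plated overnight at 30 C, loaded with no-wash calcium dye. After a 10 s baseline, compound was pin-added and calcium flux read kinetically for 180 s; calcium rises flagged agonists.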
D2 PAM-2: human D2 receptor positive allosteric modulation; hit rate 0.23% among 360,000; P14416; DiscoveRx D2 beta-arrestin cells, luminescence, 90 min; 100% = 57 uM dopamine signal; potentiation, % (test concentration not listed); in the data active means potentiation above about 50%; inconclusive means mostly about 30% to 49%
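PathHunter beta-arrestin assay in DiscoveRx D2 cells. Compounds were added with an EC20 of dopamine (50 nM final) for 90 min at 37 deg C. Luminescence was read 1 h after detection reagent, with 57 uM dopamine as the EC100 control.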
D2 ag-2: activates the human D2 dopamine receptor; AID 624465; hit rate 0.084% among 360,000; activation, % (concentration not given with the values); DiscoveRx PathHunter D2 beta-arrestin, luminescence, 90 min; 100% = 57 uM dopamine signal; in the data active means activation above about 40%; inconclusive means between about 15% and that limit
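Agonist mode: compounds alone added to overnight-plated D2 PathHunter cells for 90 min at 37 C, with 57 uM final dopamine (EC100) defining full response. Beta-arrestin recruitment detected by chemiluminescent reagent, read after 1 h at ambient temperature.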
D3 arrestin ag: D3 receptor agonism confirmed, beta-arrestin readout; shares compounds with D2 ag-1; AID 720506; DiscoveRx D3 beta-arrestin cells, luminescence, 90 min; Potency, µM (highest dose often 76.9 µM), for the others: at the highest dose activation, usual class: activators; hit rate 4% among 2,300;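 further: potency means the concentration at half of the fitted maximal effect; 100% = dopamine control response; nearly all actives have a fitted effect of over 70% in size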
Target sequence (P35462 whole entry, looked up): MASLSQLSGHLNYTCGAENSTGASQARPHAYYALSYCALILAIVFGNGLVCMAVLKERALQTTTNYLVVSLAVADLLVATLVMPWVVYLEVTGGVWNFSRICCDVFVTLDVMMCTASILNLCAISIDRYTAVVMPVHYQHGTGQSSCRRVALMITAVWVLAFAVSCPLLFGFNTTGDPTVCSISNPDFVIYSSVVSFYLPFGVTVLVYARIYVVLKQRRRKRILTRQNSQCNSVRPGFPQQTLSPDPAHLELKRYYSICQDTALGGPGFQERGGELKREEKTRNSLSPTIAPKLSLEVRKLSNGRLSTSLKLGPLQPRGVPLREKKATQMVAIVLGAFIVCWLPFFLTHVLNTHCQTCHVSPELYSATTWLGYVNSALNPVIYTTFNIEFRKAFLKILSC
D2 ag-3: activates human D2 dopamine receptor in D3 counterscreen | shares compounds with D2 ag-1 | DiscoveRx PathHunter D2 beta-arrestin, luminescence, 90 min; response scale: percent relative to full dopamine signal | Potency, µM (highest dose often 76.9 µM), without a hit: top-dose activation, usual class: activators | hit rate 5.9% among 2,300 | AID 720507; further: potency means the concentration at half of the fitted maximal effect; % of control where 0% means no effect; nearly all actives have a fitted effect of over 70% in size
* hit, by the source's call; ? = inconclusive; . = no result shown. Unless noted, the call rests on the fitted dose curve; in most records, active means well fitted activation curve with a large enough effect; inconclusive means small, poorly fitted or top-dose-only effect; inactive means flat fitted curve, though single readings scatter.

SMILES | D2 antagonist | D2 PAM-1 | D2 ag-1 | D2 PAM-2 | D2 ag-2 | D3 arrestin ag | D2 ag-3
COc1ccc(NC(=O)C(C)N2CCN(C)CC2)cc1 (configuration not stated) | -21 | -29 | 79* | 4 | -2 | -2% | -2%
O=C(COC(=O)c1ccccn1)NC(=O)c1ccccc1 | -11 | 8 | -1 | -3 | -7 | -4% | -6%
Cc1nc(SC(C)C(=O)Nc2ccccc2Cl)cc(-c2ccccc2)n1 (configuration not stated) | . | 4 | . | . | . | . | .
CSc1ncc(Cl)c(C(=O)Nc2c(C(=O)Nc3cccc(C)c3)oc3ccccc23)n1 | . | -10 | 1 | . | . | . | .
COc1cc(C)c(NC(=O)C(=S)NCCc2ccccc2)cc1C | -11 | 9 | 5 | 1 | 1 | 10% | 24%
COc1ccc(Cl)cc1NC(=O)CSc1nc(N2CCOCC2)nc(N2CCOCC2)n1 | 17 | 6 | 0 | -5 | 1 | . | .
Cn1c(CN2CCCCC2)nc2cc(NC(=O)c3cccc(Br)c3)ccc21 | 9 | -7 | -1 | -6 | -2 | . | .
Cc1ccc(NC(=O)CCCn2c(=O)oc3ccccc32)c(O)c1 | -10 | 4 | 0 | -11 | -1 | . | .
O=C(O)CC(NC(=O)Nc1ccccc1)c1ccc(OC2CCCC2)cc1 (configuration not stated) | -6 | 8 | 0 | -3 | 2 | . | .
CC(S(=O)(=O)c1ccccc1)S(=O)(=O)c1ccccc1 | . | . | . | -7 | -7 | . | .
O=C(N/N=C\c1ccc(CN(Cc2ccc(Cl)cc2)S(=O)(=O)c2ccccc2)o1)C(=O)Nc1ccc(F)cc1 | 11 | -1 | 1 | -22 | -1 | . | .
COc1ccc(OCC(O)CNCCOc2ccccc2OC)c(C(C)(C)C)c1 (configuration not stated) | 71* | -21 | 45* | -10 | 2 | 22% | 19%
COc1ccccc1C(=O)Nc1cc(Cl)ccc1O | 4 | -4 | 1 | -6 | 1 | . | .
COc1ccc2nc3sc(C(=O)NCCN4CCc5ccccc5C4)cc3cc2c1 | 53* | -34 | 66* | -18 | ? | 23% | ?
N#Cc1c(/N=C/c2ccc(-c3ccccc3C(=O)O)o2)sc2c1CCCC2 | -13 | -11 | 66* | 14 | 14 | ? | ?
COc1ccc(CC(C)N2CCN(Cc3ccccc3)CC2)c(OC)c1 (configuration not stated) | 83* | -21 | 59* | -11 | 5 | -5% | 10%
O=C(NNc1nc2c(F)cccc2s1)c1ccccc1 | -17 | 11 | 1 | 5 | 4 | . | .
Cn1c(=O)c2cc(S(=O)(=O)NCCC(=O)N3CC=C(c4ccccc4)CC3)ccc2n(C)c1=O | 3 | -20 | 3 | -11 | -2 | . | .
O=C(/C=C/c1ccccc1Cl)Nc1ccccc1 | -7 | -14 | -1 | -3 | 4 | . | .
Cn1c(O)c(/C=C2\C=Nc3ccccc32)sc1=Nc1ccc(C(=O)O)cc1 | -9 | 1 | 0 | -4 | -1 | . | .
COC(=O)C(NC(=O)C(NC(=O)C1CCC(C)CC1)C(C)C)C(C)C (configuration not stated) | . | . | . | -1 | -6 | . | .
COc1cccc(/C=N/NC(=S)Nc2cccc(S(=O)(=O)N(C)C)c2)c1 | 1 | -11 | 2 | -5 | -1 | . | .
O=C(NCCN1CCN(c2ccccc2)CC1)c1cccc(Cl)c1 | 70* | -26 | 46* | -6 | -2 | ? | 12%
CCCCCc1cc(=O)oc2c(C(CCN3CCN(c4ccccc4)CC3)c3ccc(N(C)C)cc3)c(OC)cc(OC)c12 (configuration not stated) | 21 | 4 | 7 | -18 | 1 | . | .
O=C(CCN1CCC(c2ccccc2)C1)c1ccccc1 (configuration not stated) | . | . | . | -17 | 0 | . | .
SMILES | D2 antagonist | D2 PAM-1 | D2 ag-1 | D2 PAM-2 | D2 ag-2 | D3 arrestin ag | D2 ag-3
O=C(Nc1ccnn1C1CCN(Cc2cc3ccccc3[nH]2)CC1)C1CCOC1 (configuration not stated) | 28 | -22 | 42* | . | . | -6% | 0%
COc1ccccc1NC(=O)CC12CC3CC(CC(Br)(C3)C1)C2 | -2 | 5 | 1 | -4 | 1 | . | .
COc1cc(C(=O)CCN2CCC(c3ccccc3)C2)cc(OC)c1OC (configuration not stated) | 24 | -26 | 46* | -39 | -4 | -9% | -3%
Cc1cccc(Nc2nc(-c3ccc(F)c(C)c3)cs2)n1 | 13 | -10 | -1 | -1 | 2 | . | .
CCCN1CCC2(CC1)NC(C(=O)O)Cc1c2[nH]c2ccccc12 (configuration not stated) | -8 | 21 | 1 | 0 | 1 | . | .
CCOC(=O)N1CCC(NC(=O)C(NS(=O)(=O)c2cccc3nsnc23)c2ccccc2)CC1 (configuration not stated) | 7 | 1 | -1 | -6 | 4 | . | .
COCCN(Cc1ccco1)C(=O)C1CCCN(c2ncnc3c2nc2n3CCCCC2)C1 (configuration not stated) | 7 | -19 | -3 | 2 | 1 | 4% | -5%
Cc1cccc(CCNC(=O)C2CCCN(c3ncnc4c3nc3n4CCCCC3)C2)c1 (configuration not stated) | 6 | 0 | 0 | -5 | -1 | . | .
COC(=O)c1c(-c2ccccc2)csc1NC(=O)CSc1ncnc2sc(C)c(C)c12 | 13 | -6 | 0 | -13 | 2 | . | .
CC(C(=O)N1CCCCC1)N(C)CC(=O)Nc1cccc(F)c1 (configuration not stated) | . | . | . | -1 | -1 | . | .
CCC(=O)Nc1ccc2c(c1)nc(CCN1CCN(c3ccccc3)CC1)n2C | 21 | -22 | 62* | -9 | 4 | -5% | 7%
N#Cc1ccccc1COC(=O)CCN=C1NS(=O)(=O)c2ccccc21 | . | . | . | -5 | -4 | . | .
O=C(Nc1ccccn1)c1ccc(Cl)c(S(=O)(=O)N2CCOCC2)c1 | 4 | 9 | 0 | 4 | 0 | . | .
Cc1ccc(-n2nc3ccc(NC(=O)c4ccco4)cc3n2)cc1 | . | 0 | . | -19 | -2 | . | .
C/C(Cn1cnc([N+](=O)[O-])n1)=N\NC(=O)c1ccc(O)cc1O | -4 | 17 | 6 | 1 | -4 | ? | 1%
CCOC(=O)c1c(NC(=O)C(C)Sc2cccc[n+]2[O-])sc2c1CCN(Cc1ccccc1)C2 (configuration not stated) | -6 | 14 | 42* | -16 | -5 | -3% | -7%
COc1ccc(C(=O)CN2CCN(c3ncccn3)CC2)cc1 | 39* | -33 | 80* | -4 | 14 | 26% | 27%
O=C(NCCN1CCN(c2cccc(Cl)c2)CC1)c1ccc(CSc2nc3ccncc3[nH]2)cc1 | 86* | -14 | 46* | -13 | 9 | 22µM* | ?
